RORgamma inh = qHTS for inhibitors of ROR gamma transcriptional activity; Drosophila S2 Gal4-RORgamma UAS-luciferase reporter, 20 h; Potency, µM (top dose mostly 53.6 µM), without a hit: at the highest dose activity change, negative = inhibition, most hits filed as inhibitors; 310,000 tested, 5.4% active; AID 2551, 2010; also: % is scaled to controls: 0 for no effect and ±100 for the full control effect; nearly all actives have a fitted effect of over 60% in size
Target sequence (P51450 whole entry, looked up, the tested form may be a part): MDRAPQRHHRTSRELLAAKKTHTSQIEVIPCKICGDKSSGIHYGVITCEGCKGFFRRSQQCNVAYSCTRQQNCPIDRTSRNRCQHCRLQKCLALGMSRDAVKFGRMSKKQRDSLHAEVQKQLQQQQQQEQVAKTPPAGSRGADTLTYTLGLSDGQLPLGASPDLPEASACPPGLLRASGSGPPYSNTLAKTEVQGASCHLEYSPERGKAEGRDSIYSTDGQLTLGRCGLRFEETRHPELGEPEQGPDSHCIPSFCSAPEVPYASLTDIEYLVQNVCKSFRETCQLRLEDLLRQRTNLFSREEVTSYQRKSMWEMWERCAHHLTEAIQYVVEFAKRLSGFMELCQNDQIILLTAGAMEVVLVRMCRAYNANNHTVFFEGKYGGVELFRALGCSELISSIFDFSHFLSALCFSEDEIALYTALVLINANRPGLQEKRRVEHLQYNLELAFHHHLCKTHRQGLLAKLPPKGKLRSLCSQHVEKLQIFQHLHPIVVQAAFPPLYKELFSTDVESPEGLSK
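Compounds are pin-transferred onto Drosophila Schneider cells expressing a copper-inducible Gal4–ROR gamma transactivation domain fusion. After 1 hr, copper sulfate is added to 700 uM final; luciferase is read 20 hr later.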
KB-V1 cytotox = qHTS assay for MDR1-selective chemotherapeutics: Primary screen using the drug-selected MDR subline cells KB-V1. KB-V1 MDR cells viability, CellTiter-Glo, 72 h. Potency, µM (series often up to 46.1 µM), most hits filed as cytotoxic. 400,000 tested, 3.4% active; also: % is scaled to controls: 0 for no effect and ±100 for the full control effect; nearly all actives have a fitted effect of over 60% in size
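Cytotoxicity toward P-gp-expressing KB-V1 cells was determined as loss of CellTiter-Glo luminescence after 72 h at 37 degrees C. Compounds were tested in quantitative HTS format across a concentration range, with curves fitted to normalized data.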
SW480 rereplic = A quantitative high throughput screen for small molecules that induce DNA re-replication in SW480 colon adenocarcinoma cells; SW480 DNA re-replication, Hoechst DNA content imaging, 48 h; Potency, µM (doses to about 46.1 µM), inactives show top-dose re-replication activation, most hits filed as activators; 340,000 tested, 1.8% active; also: % of control where 0% means no effect; nearly all actives have a fitted effect of over 55% in size
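DNA re-replication was detected as more nuclei of elevated Hoechst intensity after 48 hr exposure to compound (23 nL pinned per well of 250 cells).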
MCF10A rerep = A quantitative high throughput screen for small molecules that induce DNA re-replication in MCF 10a normal breast cells. MCF 10A DNA re-replication, Hoechst nuclear intensity, 48 h. Potency, µM (series often up to 46.1 µM), for the others: at the top dose activity, positive = re-replication, most hits filed as activators. 350,000 tested, 2.9% active; also: % of control where 0% means no effect; nearly all actives have a fitted effect of over 50% in size
VP16 counter = VP16 counterscreen qHTS for inhibitors of ROR gamma transcriptional activity; 310,000 tested, 3.5% active; Drosophila S2 Gal4-VP16 UAS-luciferase, luminescence, 20 h; Potency, µM (top dose mostly 53.6 µM), without a hit: top-dose activity, negative = inhibition, actives largely listed as inhibitors; AID 2546, 2010;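 also: Gal4-VP16 expression switched on by copper sulfate through the metallothionein promoter; % is scaled to controls: 0 for no effect and ±100 for the full control effect; nearly all actives have a fitted effect of over 50% in size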
KB-3-1 tox = qHTS assay for MDR1-selective chemotherapeutics: Primary screen using the parental adenocarcinoma cell KB-3-1; KB-3-1 viability, CellTiter-Glo ATP luminescence, 72 h; Potency, µM (series often up to 46.1 µM), hits mostly cytotoxic; 400,000 tested, 1.4% active; AID 1347075, 2019; also: % is scaled to controls: 0 for no effect and ±100 for the full control effect; nearly all actives have a fitted effect of over 60% in size
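Luminescent ATP read-out (CellTiter-Glo) measures survival of drug-naive KB-3-1 cells after 72 h compound exposure at 37 °C. Titration series was screened from lowest to highest concentration, with DMSO vehicle plates as background controls.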
Starred values were filed as active, the others as inactive; i = inactive; ? = inconclusive; nt = not tested or not shown; [ ] = remark or other dose. Rows were chosen to be rich in hits. Some 10% of all compounds tested hit in one or more screens of this group. Calls follow the shape of the dose curve; as a rule, active = well fitted curve in the direction sought with a large enough effect; inconclusive = small, poorly fitted or top-dose-only effect, or another doubt; inactive = no such curve, though single readings can be large; an effect the other way counts as inactive or inconclusive. Potency is read from the fitted curve at half-maximal effect.

SMILES | RORgamma inh | KB-V1 cytotox | SW480 rereplic | MCF10A rerep | VP16 counter | KB-3-1 tox
CCCCN1CNC(=S)N(c2ccccc2OCC)C1 | 11µM* | i | -134% | 0% | 14µM* | i
NS(=O)(=O)c1ccc(CCn2c(=S)[nH]c3ccc(F)cc3c2=O)cc1 | ? | i | 0% | -4% | -7% | i
Cc1nc(Nc2ccccc2)c2nc(-c3ccccc3)n(CCN3CCOCC3)c2n1 | -24% | nt | nt | nt | -2% | nt
CC(C)(C)OC(=O)N(CC1CCNCC1)C(=O)c1[nH]c(C(F)(F)F)nc1-c1ccccc1 | nt | i | nt | nt | nt | i
Cc1nc2ccc(Br)cn2c1C(=O)N/N=C\c1ccc(C(C)C)cc1 | 5.6µM* | i | -2% | 6% | 5µM* | ?
CCOC(=O)c1sc(NC(=O)CSc2nc3c(cc2C#N)CCCCC3)c(C#N)c1C | 20% | i | ? | ? | -6% | i
CN(C)CCCN(C(=O)c1ccc(S(=O)(=O)N(C)C)cc1)c1nc2cc3c(cc2s1)OCO3 | 5% | i | -7% | 2% | -3% | i
C=C1C=C(C(F)F)n2ncc(C(=O)NC(C)CC)c2N1 (stereo not drawn) | nt | i | nt | nt | nt | i
CCCCn1cc(S(=O)(=O)c2ccccc2)c(=O)c2cc(F)c(N3CCC(C)CC3)cc21 | nt | i | nt | nt | nt | i
O=S(=O)(c1ccccc1)N1CCN(Cc2ccccc2)CC1 | 3%[1.91 µM] | ? | -5% | 11% | 3% | ?
CCCC(=O)NC(c1ccc(N(C)C)cc1)c1c(O)ccc2ccccc12 (stereo not drawn) | ? | 15µM* | -2% | -1% | -13% | i
Cc1ccccc1C(=O)N(C)[C@H]1C[C@H]2c3[nH]c4ccccc4c3CCN2C(=O)[C@H]1[C@H](C)O | nt | ? | nt | nt | nt | i
CCN(CC)C(=O)c1sc(NC(=O)Cc2ccccc2)c(C#N)c1C | 6.3µM* | i | 2% | 13% | 2% | i
O=C(NCc1cccnc1)NC(=O)c1ccc(Cl)cc1 | 27% | i | -7% | 19% | 3% | i
Cc1cc2nc(C(C)(C)C)c(Cc3ccccc3)n2c(C)c1Br | nt | i | nt | nt | nt | i
Cc1ccc2c(c1)sc1nc(-c3cc4ccccc4oc3=O)cn12 | nt | i | nt | nt | nt | i
Cc1ccc(C(=O)O)cc1N1C(=O)c2cccc3c([N+](=O)[O-])ccc(c23)C1=O | 7.9µM* | i | ? | 18µM* | 6.3µM* | ?
Cc1nnc(SCC(=O)Nc2ccc([N+](=O)[O-])cc2)n1CC1CCCO1 (stereo not drawn) | -3% | i | 23µM* | 3% | -3% | i
O=C(NC(=S)NCCO)c1sc2ccccc2c1Cl | 11µM* | i | -16% | 23% | -19% | i
CCOc1ccc2nc(C)cc(Nc3cccc([N+](=O)[O-])c3)c2c1 | ? | 15µM* | ? | 18µM* | ? | i
COC(=O)c1scc(-c2ccc(C)cc2)c1S(=O)(=O)N1CCN(c2ccccc2)CC1 | nt | i | nt | nt | nt | i
C=CCn1c2ccccc2c2n[nH]c(=S)nc21 | 2.5µM* | ? | 1% | 3% | 3.5µM* | i
COc1ccccc1NC(=O)Cn1c(C)cc(=O)c2cccc(OC)c21 | -33% | ? | -5% | 18% | 28µM* | i
S=C(N/N=C1\C2CN3CCN(C2)CC1(c1ccccc1)C3)Nc1ccccc1 | 5µM* | i | nt | -2% | 2.8µM* | i
COC(=O)c1ccc(C(=O)OC)c(NC(=S)N2CCC(C(N)=O)CC2)c1 | 9% | i | -40% | -3% | -1%[10 µM] | i
SMILES | RORgamma inh | KB-V1 cytotox | SW480 rereplic | MCF10A rerep | VP16 counter | KB-3-1 tox
c1ccc2c(c1)Cc1cc3cc4c(cc3nc1-2)OCO4 | 2.2µM* | nt | nt | nt | 2.2µM* | nt
COc1cc(O)c(C(CC(=O)N2CCCC(C)C2)c2ccc3c(c2)OCO3)c(OC)c1 (stereo not drawn) | 3.5µM* | i | -17% | 7% | -7% | i
Cc1nc2ccccc2n1Cc1ccc(Br)cc1 | nt | ? | -2% | -2% | nt | ?
CN(Cc1ccccc1)c1ccc(/C=C/c2sc3ccccc3[n+]2C)cc1 | nt | i | nt | nt | nt | ?
O=C(/C=C/c1cccs1)N1CCCCC1 | 16% | i | -10% | 3% | -4%[10 µM] | i
O=C(O)/C=C/c1ccc([N+](=O)[O-])o1 | 11µM* | i | ? | ? | -5% | i
CCc1nc(N2CCCC2C(=O)O)c2oc3ccccc3c2n1 (stereo not drawn) | -9% | i | -10% | -1% | -3% | i
CC(C)(C)C(=O)N1CCN(c2ccc(NC(=O)c3ccc([N+](=O)[O-])o3)cc2)CC1 | ? | ? | 1.8µM* | 1.8µM* | 14µM* | ?
